Source: PubChem
BoNT F protease = inhibitors of Botulinum neurotoxin F light chain protease; Multiplex microsphere protease cleavage assay, flow cytometry; inhibition, % at 10 µM; 360,000 tested, 0.22% active; AID 588497; in the data active = inhibition above about 35%, passing the limit was not always enough; inconclusive = no clear call, values can overlap the other calls
Autofluor counter = flagged as autofluorescent in microsphere protease counterscreen; 360,000 tested, 3.1% active; compound autofluorescence counterscreen, microsphere flow cytometry; active compounds read high; fluorescence intensity (test concentration not listed); AID 624483; in the data active = fluorescence intensity above about 16000; inconclusive = no clear call, values can overlap the other calls
Mtb FBA inh = Mtb fructose-bisphosphate aldolase inhibition; P9WQA3; purified M. tuberculosis FBA, fluorescence read-out; inhibition, % at 1 µM; 360,000 tested, 2.3% active; in the data active = inhibition above about 27%
Target sequence (P9WQA3 whole entry, looked up): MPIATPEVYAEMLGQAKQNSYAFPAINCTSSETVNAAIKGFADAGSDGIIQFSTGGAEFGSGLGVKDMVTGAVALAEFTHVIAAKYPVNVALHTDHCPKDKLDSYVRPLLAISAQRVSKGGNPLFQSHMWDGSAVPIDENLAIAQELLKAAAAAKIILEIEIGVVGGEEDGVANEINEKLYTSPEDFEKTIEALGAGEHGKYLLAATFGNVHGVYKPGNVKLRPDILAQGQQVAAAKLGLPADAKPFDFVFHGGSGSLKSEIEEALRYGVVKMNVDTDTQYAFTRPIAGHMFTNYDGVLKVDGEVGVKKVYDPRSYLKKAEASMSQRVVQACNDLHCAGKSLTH
GDH-TPI inh = counter-screen for M. tuberculosis FBA inhibitors: GDH-TPI coupled enzymes; GDH-TPI coupled enzyme counterscreen, NADH absorbance; inhibition, % at 4.8 µM; 360,000 tested, 1.2% active; in the data active = inhibition above about 30%
BoNT A protease = BoNT A light chain protease inhibition; 360,000 tested, 0.17% active; inhibition, % at 10 µM; multiplex microsphere protease substrate cleavage, flow cytometry
Anthrax LF prot = inhibitors of Bacillus anthracis lethal factor protease; P15917; multiplex microsphere protease cleavage assay, LF; inhibition, % at 10 µM; 360,000 tested, 0.12% active
Hits are given with their value; 0 = inactive; ? = inconclusive; - = no result given; + = active, no number. An excerpt weighted towards active compounds, which were near 6.7% of everything screened. Rule as the data show it, unless noted: active = inhibition above about 30%; inconclusive = no clear call, values can overlap the other calls; inactive = below that.

SMILES | BoNT F protease | Autofluor counter | Mtb FBA inh | GDH-TPI inh | BoNT A protease | Anthrax LF prot
O=C(N/N=C/c1c(O)n(Cc2ccccc2)c(=O)[nH]c1=O)c1ccccc1O | 0 | 0 | 0 | 34.8 | 0 | 0
Cc1c(O)ccc2c(=O)c(-c3nncn3-c3ccccc3)coc12 | 0 | 0 | 0 | 0 | 0 | 0
COc1cc2c(cc1OC)CN(CC(=O)Nc1ccc(C)cc1)CC2 | 0 | 20583 | 0 | 0 | 0 | 0
CCN(C(=O)/C=C/c1ccccc1)C1CCCCC1 | ? | 0 | 0 | 0 | 0 | 0
COc1cccc(NC(=O)CSc2nc3ccccc3c(=O)n2CCCC(=O)N2CCCC2)c1 | 0 | 23337 | 0 | 0 | ? | 0
Cc1cc(C)cc(N(CCC#N)C(=O)COC(=O)CN2C(=O)NC(C)(C)C2=O)c1 | 0 | 0 | 0 | 0 | 0 | 0
O=C1CCC(=O)c2oc3ccccc3c2N1 | 0 | 0 | 0 | 30.9 | 0 | 0
Cc1cc(=O)oc2cc3c(cc12)CCCN3 | 0 | 0 | + | 0 | 0 | 0
COc1cccc(N2CCN(Cc3cccc(Cl)c3)CC2)c1 | 0 | 24340 | 0 | 0 | ? | 0
O=C(NCCN1C(=O)S/C(=C/c2cccnc2)C1=O)c1cccs1 | 0 | 0 | 0 | 32 | 0 | 0
COc1ccc(N2CCC(CNC(=O)Nc3ccccc3)C2)cc1 (stereo not drawn) | 0 | 19305 | 0 | 0 | 0 | 0
CCc1ccc2c(c1)[C@H]1OCC[C@H]1[C@@H](c1cccs1)N2 | 0 | 0 | 0 | 0 | 0 | 0
COc1cc(-c2ccc3c(=O)c4ccccc4n(C)c3c2)cc(OC)c1OC | 0 | 0 | 0 | 0 | 0 | 0
Cc1cc(C)c(S(=O)(=O)N2CCN(S(=O)(=O)N3CCCCCC3)CC2)c(C)c1 | 0 | 0 | 0 | 0 | 0 | 0
CCOC(=O)c1cc(NC(=O)c2ccoc2C)cc(C(=O)OCC)c1 | 0 | 23038 | 0 | 0 | ? | 0
NC(=S)NN=Cc1ccc(-c2ccc(S(=O)(=O)Nc3ncccn3)cc2)o1 | 0 | 0 | 0 | 32.6 | 0 | 0
O=C(N/N=C/c1c(O)n(Cc2ccc(F)cc2)c(=O)[nH]c1=O)c1ccccc1O | 0 | 0 | 0 | 50.6 | 0 | 0
COc1ccc(-n2c(/C=C(\C)O)nc(=O)c3c(C)cc(C)nc32)cc1 | 0 | 22184 | 0 | 59 | 0 | 0
C=CCn1c(SCC(=O)Nc2ccccc2)nc2scc(-c3cccs3)c2c1=O | 0 | 0 | 0 | 0 | 0 | 0
CCN(CC)C(=O)c1sc2nc(-c3cccs3)cc(-c3cccs3)c2c1N | 0 | 0 | 0 | 0 | 0 | 0
CCSc1ccc(C(=O)Nc2ccc(Br)cn2)cc1[N+](=O)[O-] | 0 | 19284 | 0 | 0 | 0 | 0
CCOC(=O)c1ccc(NC(=S)Nc2ccccn2)cc1 | 0 | 0 | 0 | 0 | 0 | 0
O=C(NNC(=S)Nc1ccccc1)c1ccco1 | 0 | 22369 | 0 | 0 | ? | 0
COCc1c(C(=O)Nc2nnc(C3CC3)s2)oc2ccccc12 | 0 | 0 | 0 | 44 | 0 | 0
COc1cccc(-n2nnc3c(=O)n(Cc4ccccc4F)cnc32)c1 | 0 | 21710 | 0 | 0 | 0 | 0
SMILES | BoNT F protease | Autofluor counter | Mtb FBA inh | GDH-TPI inh | BoNT A protease | Anthrax LF prot
Nc1cc(=O)[nH]c(SCC(=O)NCC2CCCO2)n1 (stereo not drawn) | 0 | 0 | 0 | 0 | 0 | 0
O=C(Cc1ccccc1)N/N=C/C=C/c1ccccc1[N+](=O)[O-] | 0 | 0 | 0 | 0 | 0 | 0
COc1cccc(C2c3[nH]c4ccccc4c3CCN2C(=O)Cn2cncn2)c1OC (stereo not drawn) | 0 | 0 | 0 | 0 | 0 | 0
Cn1c(SCC(=O)Nc2ccccc2F)nnc1-c1cccs1 | 0 | 0 | 0 | 0 | 0 | 0
CCCOc1ccc(-c2nc(C#N)c(NCC3CCCO3)o2)cc1 (stereo not drawn) | 0 | 24772 | 121.0 | 0 | 0 | 0
O=C(Nc1cccc(S(=O)(=O)Nc2ccccc2F)c1)c1ccco1 | 0 | 0 | 0 | 0 | 0 | 0
CCOC(=O)/C=c1/s/c(=C/c2ccc3cc(OC)ccc3c2)c(=O)n1CC(=O)NCC1CCCO1 (stereo not drawn) | 0 | 0 | 0 | 0 | 0 | 0
COc1ccc(Cl)cc1NC(=O)CSc1cccc[n+]1[O-] | 0 | 0 | 0 | 0 | 0 | 0
